From PubChem BioAssay AID1259313 (Sanford-Burnham Center for Chemical Genomics, 2017)
In all, about 340,000 compounds went through this assay and about 8,500 (2.5%) were called active.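 Rule for the calls: active = melting temperature shift of at least 10% of the positive control shift, at one fixed dose; inactive = the rest.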 Shown is part of a subset that was picked to be rich in actives.

test system: Glutamate receptor ionotropic, NMDA 3A (GRIN3A) ligand-binding domain; experiment: NR3A LBD thermal stabilization by compounds – biophysical, differential scanning fluorimetry, uHTS, primary screen (AID 1259313); settings: at 25 µM, active compounds read high, 0% = protein alone, 100% = glycine-bound protein

Tm shift relative to glycine control, inactive:
CC(=O)Nc1ccc(NC(=O)CCN2C(=O)C3CC=CCC3C2=O)cc1 (stereo unspecified) -1.24%
O=C(Cn1cc(C(=O)c2cccs2)c2ccccc21)NCc1cccs1 -6.3%
CCOc1cc2[nH]c(=S)n(CCN3CCCCC3C)c(=O)c2cc1OCC (stereo unspecified) 0.59%
Cc1ccc(NC(=O)c2cccc(S(=O)(=O)N3CCCc4ccccc43)c2)nc1 2.57%
C=CCn1cnc2scc(-c3ccccc3)c2c1=O 5.11%
COc1ccc(NC(=O)C2CCN(S(=O)(=O)c3ccc4[nH]c(=O)oc4c3)CC2)c(OC)c1 -2.13%
CCOC(=O)CN1C(=O)C(=O)c2cc(C)ccc21 0.43%
COc1cccc(OC)c1C(=O)OCC(=O)/C(C#N)=C(\C)N -2%
NNC(=O)CNC(c1ccccc1)c1cc(Cl)ccc1NC(=O)c1ccccc1 (stereo unspecified) 2.13%
CCC(C)NC(=O)C1c2ccccc2C(=O)N1Cc1ccccc1 (stereo unspecified) 0.89%
Cc1cc(C)c(NC(=O)CN2CCOCCOCCOCCOCC2)c(C)c1 0.86%
COc1ccc(CN2CCN(Cc3cn(C)nc3-c3ccccc3)CC2CCO)c(C)c1C (stereo unspecified) -3.71%
COc1ccc(CNC(=O)C2CCN(S(=O)(=O)c3ccc(SC)cc3)CC2)cc1 1%
CCCN(CCC)C(=S)Nc1cc(C(=O)OC)ccc1C(=O)OC -5.25%
O=C(Nc1ccccc1-c1ccccc1)c1cccs1 -0.76%
COc1ccc(S(=O)(=O)NNC(=O)Nc2ccc(C)cc2)c(OC)c1 -2.73%
COc1ccc(CC(=O)N/N=C/c2cc([N+](=O)[O-])cc(Br)c2O)cc1 7.97%
Clc1ccc(Cc2nnc(-c3cccs3)o2)cc1 -0.55%
Cc1cc(C(=O)CC#N)c(C)n1CC(F)(F)F 0.49%
Cc1ccc(NC(=O)CSCC(=O)N2CCOCC2)cc1 1.21%
COc1ccc(N2CCN(C(=O)[C@@H](NC(=O)c3cc(OC)cc(OC)c3)C(C)C)CC2)cc1 -0.58%
O=C(COC(=O)c1ccccc1Cl)NC1CCCCCCC1 1.11%
Cc1cccc(NC(=O)C(C)SCc2ccccc2)c1 (stereo unspecified) 1.98%
Cc1ccc(CNC(=O)CC2Sc3ccccc3NC2=O)cc1 (stereo unspecified) -1.5%
CC1CC(C)CN(CCC(=O)Nc2ccc3c(c2)CCC3)C1 (stereo unspecified) 2.54%
COc1ccc(NC(=S)N2CCC(NC(=O)c3cccc(F)c3)CC2)cc1 1.82%
CC(=O)C(CC(=O)N1CCCC1)C(=O)Nc1ccc(Cl)cc1 (stereo unspecified) -1.13%
CC1CCCN(S(=O)(=O)c2ccc(N(C(=O)c3cnccn3)C(C(=O)NC3CCCCC3)c3cccs3)cc2)C1 (stereo unspecified) 1.68%
O=C(Nc1cccc(S(=O)(=O)N2CCCC2)c1)c1cncc(Br)c1 -1.22%
O=C(Cc1cccs1)Nc1ccc([N+](=O)[O-])cc1 0.1%
COc1ccc(C(CNC(=O)c2ccc(S(=O)(=O)Nc3ccccc3C)cc2)N2CCOCC2)cc1 (stereo unspecified) 2.35%
O=C(Cn1c(-c2cscn2)nc2ccccc21)Nc1ccc(Cl)cc1 -2.29%
CCN1C(=O)C(C(=O)NC(C)c2ccccc2)C2CC1(C)Oc1ccccc12 (stereo unspecified) -1.26%
O=C(CCN1CCCCC1)N=Nc1c(O)[nH]c2ccccc12 -1%
Cc1ccc(-c2cc(=O)[nH]c(NCc3ccccc3)n2)cc1 -1.01%
C=C(C)COc1ccc(-c2nc(N)ncc2-c2ccccc2OC)c(O)c1 -3.37%
COc1ccccc1C(=O)NC(CCSC)C(=O)N1CCN(C/C=C/c2ccccc2)CC1 (stereo unspecified) 2.33%
O=C(NCCCN1CCOCC1)c1cn(-c2ccccc2)nc1-c1ccc(F)cc1 -0.58%

Tm shift relative to glycine control, active:
C=C1c2cccc(OC)c2O[C@H](C(=O)OCC)[C@@H]1CCCCCC 19.5%
COc1ccccc1C1C(C#N)=C(N)Oc2c1c(-c1ccccc1)nn2-c1ccccc1 (stereo unspecified) 22.2%
N#C/C(=C(/O)Cc1cccc2ccccc12)c1nc2ccccc2s1 19.3%
Cc1cc(F)ccc1S(=O)(=O)Nc1ncnc2scc(-c3ccc(F)cc3)c12 10.2%
NS(=O)(=O)c1ccc(N=Nc2c(O)[nH]c3ccc(Br)cc23)cc1 23.4%
CN(CCC#N)c1ncnc2scc(-c3ccccc3)c12 10.9%
COC(=O)c1ccc(Nc2ncnc3sccc23)cc1 13%
Cc1nn(Cc2ccc(Cl)cc2)c(Cl)c1/C=N/NC(=O)CNc1ccccc1F 16.1%
